High-throughput results (PubChem)
VDR inhibitor = blocks the human vitamin D receptor; P11473; VDR-SRC2-3 peptide fluorescence polarization, 2 h; Potency, µM, without a hit: max response, negative = inhibition, most hits filed as inhibitors; 400,000 tested, 0.93% active; further: on the % scale 0 is the no-effect control and ±100 the full control effect
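The screen uses fluorescence polarization to detect compounds that interfere with recruitment of the SRC2-3 coactivator peptide to VDR; plates are read after 2 h at room temperature.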
TSG101-PTAP inh = blocks PTAP/TSG101 interaction to inhibit HIV-1 budding; Potency, µM (doses to about 115 µM), for the others: at the top dose activity change, negative = inhibition, usual class: inhibitors; Q99816; Fluorescence polarization, FITC-PTAP peptide / Tsg101 binding; 340,000 tested, under 10 active; active means well fitted inhibition curve with a large enough effect in the main read-out, with a control signal flat, not every such curve was filed as active; inconclusive means small, poorly fitted or top-dose-only effect, or effect the other way, or a change in a side signal; inactive means no such curve, though single readings can be large or run the other way; further: % of control where 0% means no effect
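Compounds were pin-transferred onto Tsg101 binding domain (10 uM final) in HEPES pH 7.5 buffer, then FITC-PTAP peptide was added at 50 nM final. After 20 min at RT, polarization reported peptide displacement across a qHTS concentration series.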
PLK1 PBD inh = inhibitors of human PLK1 polo-box domain binding. P53350. Plk1 PBD binding of FITC phosphopeptide, fluorescence polarization. Potency, µM, without a hit: max response, negative = inhibition, actives largely listed as inhibitors. 360,000 tested, 2.8% active. AID 720504; further: series mostly up to about 57 µM; on the % scale 0 is the no-effect control and ±100 the full control effect; nearly all actives have a fitted effect of over 65% in size
USP1 inh = blocks the human USP1/UAF1 deubiquitinase complex; 390,000 tested, 0.23% active; O94782; recombinant USP1/UAF1, Ub-Rhodamine cleavage fluorescence; AID 743255; Potency, µM (doses to about 57.1 µM), for inactives: at the highest dose activity change, negative = inhibition, actives largely listed as inhibitors; further: on the % scale 0 is the no-effect control and ±100 the full control effect; nearly all actives have a fitted effect of over 60% in size
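1 nM enzyme complex + cpd, 15 min RT; start with Ub-Rho 150nM final; kinetic fluorescence ex 480/em 540, 6 reads q60 s. Buffer 50mM HEPES pH 7.8, 0.5mM EDTA, 0.1 mg/ml BSA, 1mM TCEP, 0.01% Tween-20.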
KAT2A inh = blocks human GCN5L2 histone acetyltransferase | Q92830 | GCN5L2 HAT assay, ThioGlo1 CoA-SH fluorescence | Potency, µM (titrated, usually from 58.9 µM), for the others: at the top dose activity change, negative = inhibition, most hits filed as inhibitors | 390,000 tested, 0.21% active; further: on the % scale 0 is the no-effect control and ±100 the full control effect
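Fluorescence readout, Ex340nm/Em540nm: ThioGlo1 (50uM final) reacts with free CoA thiol released as 20nM GCN5L2 acetylates H3(1-25) peptide (75uM) using acetyl-CoA (70uM). Compound and enzyme sat 15 min beforehand; 20 min room-temperature reaction.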
* marks the source's active call; other numbers are inactive results. Most compounds without a hit are left out; they make up all but 3% or so of the library. Unless noted, the call rests on the fitted dose curve; in most records, active means well fitted curve in the direction sought with a large enough effect; inconclusive means small, poorly fitted or top-dose-only effect, or another doubt; inactive means no such curve, though single readings can be large; an effect the other way counts as inactive or inconclusive. Potency means the concentration at half of the fitted maximal effect.

Results for Cc1ccc([C@@H]2CC=C(C(=O)O)[C@H](c3ccc(F)cc3)N2S(=O)(=O)c2ccc(C)cc2)cc1 ?
VDR inhibitor: -22%; TSG101-PTAP inh: -1%; PLK1 PBD inh: -20%; USP1 inh: -16%; KAT2A inh: -1%

How did CCOC(=O)C1=C(C#N)C(C(=O)OCC)c2ncccc21 (stereo unspecified) do in these assays?
PLK1 PBD inh: 3.4µM*; USP1 inh: 2%

Results for Cc1ccc(OCCOC(=O)c2nc3nccc(C)n3n2)cc1 ?
VDR inhibitor: inconclusive; TSG101-PTAP inh: 11%; PLK1 PBD inh: 27µM*; USP1 inh: -15%; KAT2A inh: -8%

Results for Cc1ccc(C(=O)NCC(=O)NCCCc2ccccc2)s1 ?
VDR inhibitor: -7%; TSG101-PTAP inh: -1%; PLK1 PBD inh: 4%; USP1 inh: inconclusive; KAT2A inh: -7%

Results for COc1ccc2cc(C(=O)C3CCCN(C(=O)c4cnn(C(C)C)c4)C3)ccc2c1 (stereo unspecified) ?
VDR inhibitor: inconclusive; TSG101-PTAP inh: 2%; PLK1 PBD inh: 24µM*; USP1 inh: -25%; KAT2A inh: -7%

How did CC1(C)C2CCC(CN=C(N)CSS(=O)(=O)O)C1C2 (stereo unspecified) do in these assays?
PLK1 PBD inh: 4.7µM*; USP1 inh: inconclusive

Results for CSCC[C@H](NC(=O)N1CCn2c1nc1ccccc12)C(=O)NCc1ccco1 ?
VDR inhibitor: -16%; TSG101-PTAP inh: -1%; PLK1 PBD inh: 27µM*; USP1 inh: -9%; KAT2A inh: -14%

How did COc1ccc(-n2nnnc2SCC(=O)N2CCCC2)cc1OC do in these assays?
VDR inhibitor: 7%; TSG101-PTAP inh: -4%; PLK1 PBD inh: -3%; USP1 inh: -6%; KAT2A inh: -8%

What do the screens show for `CC[n+]1c(/C=C2/C=C(C)CC(C)(C)C2)sc2ccc(OC)cc21`?
VDR inhibitor: inconclusive; TSG101-PTAP inh: -2%; PLK1 PBD inh: 21µM*; USP1 inh: -20%; KAT2A inh: 98%

How did COC(=O)/C=C1\S/C(=N/N=C/c2ccc(Cl)cc2)NC1=O do in these assays?
VDR inhibitor: -14%; TSG101-PTAP inh: -3%; PLK1 PBD inh: 30µM*; USP1 inh: -1%; KAT2A inh: -15%

Results for Cc1cc(C)c(NC(=O)CO/N=C2\CCCc3nonc32)c(C)c1 ?
VDR inhibitor: 3%; TSG101-PTAP inh: -2%; PLK1 PBD inh: -18%; USP1 inh: -7%; KAT2A inh: -7%

Results for C=Cc1ccc(Cn2c(=O)n(CC3CCC(C(=O)NC(C)C)CC3)c(=O)c3sccc32)cc1 (stereo unspecified) ?
VDR inhibitor: -6%; USP1 inh: -14%; KAT2A inh: -1%

What do the screens show for `C/C=C/C(=O)[C@@H](C)[C@@H](/C=C/C[Si](C)(C)C)c1ccccc1`?
VDR inhibitor: -16%

How did O=C1Nc2ccccc2/C1=C/c1ccccc1F do in these assays?
VDR inhibitor: inconclusive; TSG101-PTAP inh: -5%; PLK1 PBD inh: 30µM*; USP1 inh: -23%; KAT2A inh: 3%

What do the screens show for `COc1ccc(C2=CC3=C(Br)C(=O)C(C)(O)C(=O)C3=CO2)cc1` (stereo unspecified)?
VDR inhibitor: inconclusive; TSG101-PTAP inh: -10%; PLK1 PBD inh: inconclusive; USP1 inh: 35µM*; KAT2A inh: 1%

Results for O=C(CCc1ccccc1)NNC(=S)NC(=O)c1ccccc1 ?
VDR inhibitor: -14%; TSG101-PTAP inh: -8%; PLK1 PBD inh: 27µM*; USP1 inh: -6%; KAT2A inh: -21%

Results for CCCCCSc1nc2c(c(=O)[nH]c(=O)n2C)n1CC ?
VDR inhibitor: inconclusive; TSG101-PTAP inh: -1%; PLK1 PBD inh: 21µM*; USP1 inh: -18%

Results for CC(C)Cc1nnc(NC(=O)CC(C)c2ccccc2)s1 (stereo unspecified) ?
VDR inhibitor: -18%; TSG101-PTAP inh: -14%; PLK1 PBD inh: -15%; USP1 inh: -1%; KAT2A inh: -1%

What do the screens show for `Cc1cn(C2CC3OCC(NC(=O)C4CCCN4C(=O)OC(C)(C)C)C3O2)c(=O)[nH]c1=O` (stereo unspecified)?
VDR inhibitor: -4%
